From the supplement of paper PMC13380429
A number with no mark means an inactive call.

Test system: Vero E6 infected with SARS-CoV-2
Assay: inhibition of SARS-CoV-2 cytopathic effect; higher = more antiviral protection, active = above 15
Conditions: 48 h

| Structure (SMILES) | inhibition of SARS-CoV-2 cytopathic effect (1 nM) [%] | inhibition of SARS-CoV-2 cytopathic effect (8.33 nM) [%] | inhibition of SARS-CoV-2 cytopathic effect (100 nM) | inhibition of SARS-CoV-2 cytopathic effect (833.33 nM) | inhibition of SARS-CoV-2 cytopathic effect (10000 nM) |
| --- | --- | --- | --- | --- | --- |
| COc1cc2ncc(-c3ccccc3)nc2cc1OC [tyrphostin-AG-1296] | 1.41 | 0.53 | 0.84% | -1.04% | -1.96% |
| COc1cc2ncnc(Nc3ccc(O)c(Br)c3)c2cc1OC | 0.67 | -0.59 | -3.04% | -5.16% | -9.51% |
| Cc1nc(Nc2ncc(C(=O)Nc3c(C)cccc3Cl)s2)cc(N2CCN(CCO)CC2)n1 [dasatinib] | 1.14 | -1.86 | -4.77% | -12.6% | -11.6% |
| Nc1nc2c(cnn2CCc2ccccc2)c2nc(-c3ccco3)nn12 | 1.74 | 1.86 | -4.65% | -2.26% | -2.96% |
| CCCCc1nc(-c2ccc(OCCCN(CC)CC)cc2)cn1-c1ccc(Oc2ccc(Cl)cc2)cc1 [azeliragon] | 0.74 | -0.49 | 1.43% | 1.68% | -13.2% |
| C[C@H](Cn1cnc2c(N)ncnc21)OCP(=O)(O)O [tenofovir] | -0.47 | -2.44 | -1.27% | 0.5% | 0.69% |
| C[C@@H]1CN(Cc2ccc(F)cc2)CCN1C(=O)COc1ccc(Cl)cc1NC(N)=O | -1.77 | -0.1 | -2% | -1.98% | -1.75% |
| O=C(c1cncc(Br)c1)N1CCC(N2CCCC2)CC1 | -1.15 | -2.01 | -1.71% | -4.94% | 0.82% |
| CC(C)(C#N)c1cc(Cn2cncn2)cc(C(C)(C)C#N)c1 [anastrozole] | -1.6 | 0.38 | -0.32% | -1.74% | -0.89% |
| CCS(=O)(=O)N(Cc1cccnc1)c1cccc(-c2ccc(C#N)cc2)c1 | 1.24 | 1.74 | 1.23% | 4.38% | 8.38% |
| CC(C)(C)C(=O)OCOC(=O)[C@@H]1N2C(=O)[C@@H](/N=C/N3CCCCCC3)[C@H]2SC1(C)C [pivmecillinam] | 1.02 | 0.8 | -0.38% | -0.99% | 0.82% |
| CCOC(=O)c1c(/C(C#N)=C\N)c2ccc(Cl)c(Cl)c2n1C | -0.1 | 0.69 | 0.36% | 0.1% | -2.18% |
| CC(C(=O)O)c1ccc(CC2CCCC2=O)cc1 (stereo not given) [loxoprofen] | 0.21 | 3.24 | 2.9% | 0.82% | 2.16% |
| CN(C)C(=O)COC(=O)Cc1ccc(OC(=O)c2ccc(NC(=N)N)cc2)cc1 [camostat-mesilate] | 3.69 | -0.38 | 1.74% | 1.93% | -2.24% |
| O=C(CCCN1CCC(O)(c2ccc(Br)cc2)CC1)c1ccc(F)cc1 [bromperidol] | 3.91 | 3.53 | 2.65% | -0.17% | -3.61% |
| CN(NC(=O)CC(=O)NN(C)C(=S)c1ccccc1)C(=S)c1ccccc1 [elesclomol] | 1.66 | 2.35 | 18% (active) | 19.7% (active) | 36.4% (active) |
| Cc1nc(=O)c2cc(CN(C)c3ccc(C(=O)N[C@@H](CCC(=O)O)C(=O)O)s3)ccc2[nH]1 [raltitrexed] | -0.77 | 5.47 | 1.2% | -4.47% | -1.82% |
| CNC(=O)[C@H]1O[C@@H](n2cnc3c(NCc4cccc(I)c4)nc(Cl)nc32)[C@H](O)[C@@H]1O | 2.28 | 3.03 | 4.18% | 2.83% | 0.99% |
| Cc1ccc(NC(=O)C2(c3ccc4c(c3)OC(F)(F)O4)CC2)nc1-c1cccc(C(=O)O)c1 [lumacaftor] | 2.48 | 0.38 | -1.4% | -0.17% | 1.24% |
| C=C(c1ccccc1OCc1cccc(Cl)c1)n1ccnc1 [croconazole] | -1.55 | -2.51 | 0.21% | 2.28% | -1.36% |
| CC1(C)S[C@@H]2[C@H](NC(=O)[C@H](NC(=O)N3CCNC3=O)c3ccccc3)C(=O)N2[C@H]1C(=O)O [azlocillin] | -1.64 | -1.64 | 1.05% | -1.76% | -1.54% |
| CN1CCN(c2ccc3ccccc3n2)CC1 [N-methylquipazine] | 0.97 | -1.57 | 0.41% | -1.31% | -0.19% |
| COc1cc(C2Oc3cc([C@H]4Oc5cc(O)cc(O)c5C(=O)[C@@H]4O)ccc3OC2CO)ccc1O (stereo not given in full) [silibinin] | -0.88 | -0.77 | 0.27% | -1.29% | 1.72% |
| CCC[C@@H]1C[C@@H](C(=O)N[C@@H]([C@H]2O[C@H](SC)[C@H](O)[C@@H](O)[C@H]2O)[C@H](C)Cl)N(C)C1 | 0.61 | -0.55 | -0.83% | -2.28% | -4.1% |
| Cc1cc(-c2ccc(/N=N/c3ccc4c(S(=O)(=O)O)cc(S(=O)(=O)O)c(N)c4c3O)c(C)c2)ccc1/N=N/c1ccc2c(S(=O)(=O)O)cc(S(=O)(=O)O)c(N)c2c1O [evans-blue] | -1.16 | -4.89 | 2.16% | -0.35% | -17.6% |
| CCN(CC)CCOc1ccc(C(O)(Cc2ccc(Cl)cc2)c2ccc(C)cc2)cc1 (stereo not given) [Triparanol] | -0.73 | 1.69 | -1.43% | -2.54% | 51.4% (active) |
| CN(C)CCOC(c1ccc(Cl)cc1)c1ccccn1 (stereo not given) [carbinoxamine] | 1.68 | 1.53 | 1.23% | 1.37% | -1.45% |
